Screens: PubChem, National Center for Advancing Translational Sciences (NCATS)
Hits are enriched below; roughly 12% of the tested compounds scored in any of these assays.
Sfp PPTase inh – blocks B. subtilis Sfp PPTase activity | Q9F4F7 | Biochemical Sfp PPTase activity, qHTS | Potency, µM, inactives show largest response in the series, negative = inhibition, hits mostly inhibitors | 3.5% of 310,000 active;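 note: the enzyme is Sfp with the accession as filed and its product quenches rhodamine fluorescence; 0% = enzyme reaction without inhibitor and -100% = no enzyme wells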
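Sfp 15 nM + cpd, 15 min RT; start w/ rhodamine-CoA 5 uM, BHQ-2-YbbR 12.5 uM (final); 50 mM Hepes pH 7.6, 10 mM MgCl2, 0.01% NP-40, 0.01% BSA; read 525/598 nm at 0 and 30 min.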
JMJD2A Tudor inh – JMJD2A Tudor domain (human) inhibition | AID 504339 | O75164 | 4.4% of 390,000 active | AlphaScreen JMJD2A-Tudor / H3K4me3 peptide binding | Potency, µM (highest dose often 114 µM), inactives show top-dose activity change, negative = inhibition, most hits filed as inhibitors; note: % is set by controls: 0 for no effect and ±100 for the full control effect; nearly all actives have a fitted effect of over 50% in size
L3MBTL1 block – blocks human L3MBTL1. Q9Y468. AlphaScreen L3MBTL1–H3K9me1 peptide binding. Potency, µM (top dose mostly 57.1 µM), without a hit: at the highest dose activity, negative = inhibition, usual class: inhibitors. 0.66% of 230,000 active. AID 485360; note: % is set by controls: 0 for no effect and ±100 for the full control effect; nearly all actives have a fitted effect of over 60% in size
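AlphaScreen proximity signal between nickel-chelate acceptor and streptavidin donor beads (final 10 ug/mL) reports binding of 50 nM L3MBTL1 to 75 nM biotin-H3 K9me1 peptide; complex incubated with compounds 30 min at room temperature; cefsulodin titration as control.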
BAZ2B block – blocks human BAZ2B | Potency, µM (series often up to 114 µM), without a hit: at the highest dose activity change, negative = inhibition, usual class: inhibitors | Q9UIF8 | AlphaScreen BAZ2B-H3K14Ac peptide displacement | 4.4% of 360,000 active | AID 504333; note: % is set by controls: 0 for no effect and ±100 for the full control effect; nearly all actives have a fitted effect of over 60% in size
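Inhibition is scored as reduced AlphaScreen emission. The BAZ2B/b-H3(5-23)K14Ac complex (50 nM each) in PBS pH 7.4, 0.01% Tween-20 meets compound (up to 110 uM) for 30 min at RT before bead addition.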
HP1b chromo inh – HP1-beta chromodomain-methylated histone interaction inhibition; P83916; AlphaScreen HP1-beta / biotin-H3K9me3 peptide binding; Potency, µM (series often up to 114 µM), for inactives: top-dose activity change, negative = inhibition, most hits filed as inhibitors; 0.56% of 390,000 active; note: nearly all actives have a fitted effect of over 70% in size
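AlphaScreen: HP1-beta (50 nM) preformed 30 min with biotin-H3(1-18)K9me3 peptide (50 nM) in PBS pH 7.4, 0.01% Tween-20. Compound added for 30 min at RT, then streptavidin donor/nickel chelate acceptor beads (10 ug/mL) for 30 min.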
G9a block – inhibitors of human histone lysine methyltransferase G9a | AID 504332 | 8.8% of 350,000 active | Q96KQ7 | G9a H3K9 monomethylation, AlphaScreen, 2 h | Potency, µM (series often up to 102 µM), inactives show at the top dose activity, negative = inhibition, most hits filed as inhibitors; note: % is set by controls: 0 for no effect and ±100 for the full control effect; nearly all actives have a fitted effect of over 75% in size
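Compounds were preincubated with 20 nM G9a for 15 min, after which biotinylated H3K9 peptide (500 nM) and SAM (20 uM) started a 2 h room-temperature reaction. Monomethylated product was quantified by antibody-based AlphaScreen chemiluminescence.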
* = called active by the depositor; ? = inconclusive; . = not tested or not shown; [ ] = remark or other dose. Calls come from the whole dose curve; as a rule, active = well fitted curve in the direction sought with a large enough effect; inconclusive = small, poorly fitted or top-dose-only effect, or another doubt; inactive = no such curve, though single readings can be large; an effect the other way counts as inactive or inconclusive. Potency is the fitted concentration of half-maximal effect.

SMILES	Sfp PPTase inh	JMJD2A Tudor inh	L3MBTL1 block	BAZ2B block	HP1b chromo inh	G9a block
COc1ccc(-n2c(-c3ccc(Cl)cc3)cc3c2CC(C)(C)CC3=O)c(OC)c1	.	14µM*	.	11µM*	?	13µM*
CN(C)c1nc(=NCc2ccco2)ss1	0.5µM*	-4%	-4%	-19%	15%	.
Cc1ccc(O)c(C(=O)c2cnn(C(=O)COc3ccccc3C#N)c2)c1	2%	.	-5%	?	.	10%
COc1cc(OC)c(/C=N/n2c(C3CCCCC3)n[nH]c2=S)c(OC)c1	-9%	4µM*	.	-18%	0%	1.3µM*
COc1ccc(-c2ccc(CCC(=O)O)n2NC(=O)c2ccc(O)cc2)cc1	21%	-17%	-2%	-14%	45%	7%
O=C1[C@H]2[C@H]3[C@H](O)[C@H](O)C/C(=N/OCc4ccccc4)[C@H]3CC[C@@H]2C(=O)N1Cc1ccc2c(c1)OCO2	20%	.	.	.	.	.
O=C(CNC(=O)c1ccc(Br)o1)Nc1cccc(S(=O)(=O)N2CCOCC2)c1	.	-23%	0%	-1%	-3%	50µM*
O=C(Nc1ccccn1)c1ccc2ccccc2c1O	7%	12%[57.1 µM]	3%	-20%	57%	32µM*
C=C1c2cccc(O)c2C(O)=C2C(=O)[C@]3(O)C(O)=C(C(N)=O)C(=O)C(N(C)C)C3C(O)C12 (stereo not given in full)	-45%	.	.	.	.	?
Cc1ccc(-n2nc3ccc(NC(=O)C(C)C)cc3n2)cc1	-2%	-13%	1%	?	5%	13µM*
CC(C)N(C(=O)COC(=O)[C@@H]1CC(O)CN1S(=O)(=O)c1ccc(C(C)(C)C)cc1)C(C)C (stereo not given in full)	10%	-21%	?	.	25%	-7%
C=CCn1c(SCC(=O)Nc2nc(C)cs2)nnc1C(C)NC(=O)c1ccccc1Cl (stereo not given)	7%	89µM*	-3%	-6%	19%	?
COc1ccc(C=O)c(OCc2cn(CC(=O)c3ccc(O)cc3)nn2)c1	.	79µM*	.	.	6%	.
COCC(=O)Oc1c(Sc2ccc(C)cc2)c(C)nn1C(C)(C)C	.	39%	.	43%	77%	?
COc1cc(C2Nc3ccc4ncccc4c3C3=C2C(=O)CCC3)ccc1O (stereo not given)	-14%	?	4%	-13%	-1%	50µM*
CCOc1ccc(/C=C2\SC(=O)N(c3ccc(O)cc3)C2=O)cc1OC	-12%	-9%	.	-12%	37%	17%
CC1(C)OC(=O)C2(Cc3ccc(Cl)cc3N3CCCC32)C(=O)O1 (stereo not given)	.	-8%[57.1 µM]	.	.	28%[57 µM]	.
CCN1CCN(c2ccc(S(=O)(=O)N3CCCCC3)cc2NC(=O)COc2ccc(F)cc2Cl)CC1	?	?	.	?	-9%	?
CCCN(CCC)C1=N/C(=C\c2ccco2)C(=O)N1c1ccccc1	35µM*	-23%	.	50µM*	1%	?
CCOc1ccccc1-n1c(N)c(C(N)=O)sc1=S	-18%	-19%	-10%	-37%	-34%	35µM*
O=C(COc1ccc(F)cc1)Nc1nc2c(s1)CCCC2	-3%	-24%	.	?	9%	-14%
OC1CCN(C(=S)Nc2ccc(Nc3ccccc3)cc2)CC1	18µM*	-35%	?	?	-12%	?
Cc1ccc(OCC(=O)N2CC3(C)CC2CC(C)(C)C3)cc1 (stereo not given)	5%	0%	?	10%	61%	-12%[59 µM]
CCCOc1ccc(C2C(C(=O)c3cc4ccccc4o3)=C(O)C(=O)N2c2cc(C)on2)cc1 (stereo not given)	7%	?	.	-30%	9%	32µM*
Cc1ccc2c(c1)c1c3n2CCN[C@H]3CCC1	-5%	.	.	.	.	?
Oc1c(Br)cc(/C=N/n2c(-c3ccccc3)n[nH]c2=S)c(O)c1Br	-13%	4µM*	2%	-27%	-16%	0.4µM*
